Our source for the inhibition values is PubChem BioAssay AID449762 (Southern Research Specialized Biocontainment Screening …, 2010).

About 1,900 (0.58%) of roughly 330,000 compounds were called active. About 4% were inconclusive and are not listed. Cut-off read from the data, not from the text of the source: inconclusive = inhibition above about 70% without an active follow-up result; inactive = below that. Not all results are given here. Measured potencies and affinities stand elsewhere.

The assay is described as follows: M. tuberculosis growth inhibition, HTS (AID 449762).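 Note: bacterial growth assessed after seven days of incubation.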 To be noted: M. tuberculosis H37Rv growth inhibition, 7H9 media; at 25 µM; hits give high values.
Turning to `O=C(c1cccc([N+](=O)[O-])c1)N1CCOCC1`, the inhibition was 5.5% (inactive). For `O=C(c1cccc(Cl)c1)N1CCN(c2ccc(N3CCOCC3)nn2)CC1` the value was 0.55% (inactive). With `COc1ccc(N2CCN(C(=O)C3CC(=O)N(c4ccc(C)cc4)C3)CC2)cc1` (stereo unspecified), the inhibition was 5.21% (inactive).

For the compound `COc1cccc(CC2(CO)CCCN(Cc3ccccc3-c3ccco3)C2)c1` (stereo unspecified), the inhibition was 5.57% (inactive). For `COc1cccc(C(=O)Nc2cccc(NC(=O)c3cccs3)c2)c1` the value was 0.1% (inactive). In the case of `S=c1[nH]nc(-c2ccncc2)n1/N=C/c1cn(-c2ccccc2)nc1-c1ccccc1`, the inhibition is 1.85% (inactive).

With `O=C(CC1C(=O)NCCN1Cc1ccoc1)NCCc1ccc(Cl)cc1` (stereo unspecified), the inhibition is -3.28% (inactive). In the case of `COC(=O)C1CSC(c2ccc(Cl)cc2)N1C(=O)c1ccccc1` (stereo unspecified), the inhibition is 3.7% (inactive). For `Cc1ccnc(N2CCC(C(=O)Nc3ccc4c(c3)OCO4)CC2)n1` the value was -6.75% (inactive); for `CCCn1nnnc1NC(=O)c1cc(Br)ccc1OC`, 14.5% (inactive). For `CCCn1nnnc1NC(=O)COc1ccc(Cl)c(C)c1` the value was 0.41% (inactive); for `O=C(COC(=O)COc1ccccc1)Nc1cccc([N+](=O)[O-])c1`, -0.12% (inactive); for `COc1cc(OC)c(OC)cc1CCC(C)NC(=O)Cc1ccccc1` (stereo unspecified), 2.6% (inactive). For `CC(CCc1ccc(O)cc1)NCCC(c1ccccc1)c1ccccc1` (stereo unspecified) the value was 64.6% (inactive). As to `CCOc1ccc(NC(=O)NNC(=O)C2CCC(C(C)(C)C)CC2)cc1` (stereo unspecified), the inhibition was -6.75% (inactive). `O=C(O)CCC(=O)Nc1ccccc1Oc1ccccc1`: the inhibition was -2.18% (inactive). For `Cc1cc(C)cc(NC(=O)c2cccc(C(=O)Nc3cc(C)cc(C)c3)n2)c1`, the inhibition is 5.97% (inactive).

With `CN1C2CCC1/C(=C\c1ccccc1F)C(=O)/C2=C/c1ccccc1F`, the inhibition was 5.25% (inactive). For `CN1C2CCC1/C(=C/c1cccn1C)C(=O)/C2=C\c1cccn1C` the value was 10.6% (inactive); for `C=CCOc1ccc(CNCC2CCCO2)cc1` (stereo unspecified), -1.36% (inactive). For `Cc1noc(C)c1CSCC(=O)N(CC(C)C)c1c(N)n(Cc2ccccc2)c(=O)[nH]c1=O` the value was -5.68% (inactive); for `CC(=O)Nc1ccc(N2C(=O)c3ccc(S(=O)(=O)c4ccc(C(=O)O)cc4)cc3C2=O)cc1`, -2.44% (inactive); for `COc1ccc(C(=O)ON=C2C=C(C)C(=O)C(C)=C2)cc1`, 63.5% (inactive). For `COc1ccc(S(=O)(=O)N=C2C=C(C)C(=O)C(C)=C2)cc1` the value was -12.4% (inactive); for `Cc1cc(C)n(C(=O)c2ccc(S(=O)(=O)N3CCOCC3)cc2)n1`, -3.21% (inactive).

With `COc1ccccc1NC(=O)COC(=O)/C=C/c1ccc(OC)c(OC)c1`, the inhibition was 24.8% (inactive). For `COc1ccccc1OCCNC(=O)/C=C/c1ccc([N+](=O)[O-])cc1` the value was 2% (inactive); for `Cn1c(=O)[nH]c(=O)c2c1nc(NCCCO)n2CCOc1ccccc1`, -8.75% (inactive). As for `O=C(c1cc2ccccc2o1)N(Cc1nnc(-c2ccccc2Cl)o1)C1CC1`, the inhibition was -0.85% (inactive). For `O=C(C1=COCCO1)N(Cc1nnc(-c2ccccc2Cl)o1)C1CC1` the value was 1.25% (inactive).

Turning to `CCOC(=O)N1CCN(C(=O)c2cc3ccc(OC)cc3[nH]2)CC1`, the inhibition is -1.51% (inactive). For `COc1ccc(C(=S)N2CCC(C(N)=O)CC2)cc1Br` the value was -5.29% (inactive); for `CC1CCCC(C)N1CC(O)COc1ccc(Cl)cc1` (stereo unspecified), -8.81% (inactive). For `COc1cc(OC)c(C(=O)/C=C/c2ccc(OCc3ccccc3)c(OC)c2)c(OC)c1` the value was 55.4% (inactive). As for `COc1ccc(-c2cc(=Nc3ccc(C)cc3)c3ccccc3o2)cc1`, the inhibition was 18.3% (inactive). Consider `CCOc1ccc(N=c2cc(-c3ccc(OC)cc3)oc3ccccc23)cc1`, for which the inhibition is 2.75% (inactive). As to `Nc1ccc(C(=O)OCc2nc3cc4ccccc4cc3[nH]2)cc1`, the inhibition was 3.37% (inactive).

In the case of `Nc1ccc(C(=O)OCCCc2nc3ccccc3[nH]2)cc1`, the inhibition was 2.21% (inactive). For `C/C=C(\C)CN1CCCC(CO)(Cc2ccccc2)C1` (stereo unspecified) the value was 12.6% (inactive); for `Cc1nc(SCC(=O)N2CCNC2=O)c2ccccc2n1`, 0.14% (inactive). For `N#CC(C(=O)NCCc1ccccc1)c1nc2ccccc2nc1N1CCOCC1` (stereo unspecified) the value was 4.18% (inactive); for `CCCCCCNC(=O)C(C#N)c1nc2ccccc2nc1N1CCOCC1` (stereo unspecified), 1% (inactive).

Turning to `CCCc1cc(=O)[nH]c(SCC(=O)c2cc(C)n(C)c2C)n1`, the inhibition was 2.23% (inactive). For `Cc1sc2c(c1C)CN(C(C)(C)C)CN2C(=O)c1ccccc1` the value was -8.66% (inactive). As for `COc1ccc(N2CCN(c3nc(NCCc4ccc(OC)c(OC)c4)nc(OC)n3)CC2)cc1`, the inhibition is -2.33% (inactive).

As to `COc1ccc(CCNc2nc(N3CCOCC3)nc(N3CCOCC3)n2)cc1OC`, the inhibition is -5.04% (inactive). For `Cc1ccc(CNC(=O)CN(C)S(=O)(=O)c2cnc[nH]2)cc1` the value was -4.45% (inactive); for `Cc1cccc(C)c1NC(=O)COc1ccccc1C(=O)Nc1ccc(Br)cn1`, 3.17% (inactive); for `O=C(NC(=S)Nc1ccccc1Cl)C1CC1`, 11.2% (inactive). For `COc1cc(NC(=O)C2CCN(S(=O)(=O)c3cccc4nonc34)CC2)cc(OC)c1` the value was 2.95% (inactive).

As to `CCOC(=O)C(CC)Sc1ncnc2c1nnn2-c1ccc(F)cc1` (stereo unspecified), the inhibition was -6.34% (inactive). For `CCOC(=O)CC(=O)CSc1ncnc2c1nnn2-c1ccc(F)cc1` the value was -7.23% (inactive); for `COC(=O)c1cc(NC(=O)C(C)c2ccc(CC(C)C)cc2)ccc1O` (stereo unspecified), 20.8% (inactive); for `CC1CCCN(C(=O)COC(=O)c2cccc(NS(=O)(=O)c3ccccc3)c2)C1` (stereo unspecified), -11.8% (inactive). For `O=C(O)c1cccc(-c2nnn(Cc3ccccc3)n2)c1` the value was -10.4% (inactive). For `O=C(Cn1nnc(-c2ccccc2)n1)OCc1ccccc1` the value was -6.9% (inactive); for `CCCCc1nnc(NC(=O)C(=O)OCC)s1`, -3.95% (inactive); for `Cc1ccsc1C(=O)Nc1cccc(-n2cnnn2)c1`, -0.76% (inactive). With `CCN(CC)S(=O)(=O)c1ccc(/C=C/C(=O)OCC(=O)N(C)C)cc1`, the inhibition is 4.6% (inactive). For `CCN(CC)S(=O)(=O)c1ccc(/C=C/C(=O)OCC(=O)N(C(C)C)C(C)C)cc1` the value was 3.48% (inactive); for `COc1ccc(NC(=S)N(CCCN2CCCC(C)C2)Cc2cccs2)cc1` (stereo unspecified), 6.16% (inactive).
